# Results reported in the supplement of paper PMC10720658.
# ± gives the standard deviation of the averaged measurements.
# Test system: AEK1 (Tb927.3.2440)
# Assay: percent reduction in TR-FRET probe signal relative to DMSO control; higher = stronger displacement of ATP-site probe (binding)
# Settings: 1 µM; incubation time 1 h
row,Compound,percent reduction in TR-FRET probe signal [%]
1,Cl.O=S(=O)(c1cccc2cnccc12)N1CCCNCC1 [Fasudil (HA-1077) HCl],4.93 ± 2
2,C=CC(=O)Nc1ccc2ncnc(Nc3ccc(OCc4cccc(F)c4)c(Cl)c3)c2c1.Cc1ccc(S(=O)(=O)O)cc1,4.49 ± 7.8
3,C=CC(=O)Nc1ccc(CN2C(=O)N(c3cc(OC)cc(OC)c3)Cc3cnc(Nc4ccc(N5CCN(C)CC5)cc4)nc32)cc1,4.12 ± 14
4,O=C1Nc2ccccc2/C1=C1\Nc2ccccc2C1=O [Indirubin],-2.5 ± 6.6
5,CO[C@H]1C[C@@H]2CC[C@@H](C)[C@@](O)(O2)C(=O)C(=O)N2CCCC[C@H]2C(=O)O[C@H]([C@@H](C)C[C@@H]2CC[C@@H](OCCO)[C@H](OC)C2)CC(=O)[C@H](C)/C=C(\C)[C@@H](O)[C@@H](OC)C(=O)[C@H](C)C[C@H](C)/C=C/C=C/C=C/1C [Everolimus (RAD001)],-14.9 ± 8.4
